From PubChem BioAssay AID1159580 (chemical genetic matrix, 2015)
Where “and” joins values, the source holds several entries; their conditions need not be identical. Equal values may be shown once. The campaign covered roughly 5,500 compounds. About 2,000 (36%) were called active. About 18% were inconclusive and are not listed. Rule as the data show it: active = normalized growth mostly below about 0.91 (no sharp cut-off); inconclusive = no clear call, values can overlap the other calls; inactive = mostly above about 0.92. The list shows a part of the results.

Experiment: chemical genetic growth profiling, strain panel (AID 1159580);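 also: tested at 20 µM; growth read once vehicle control cultures reached saturation at 30 °C; 1 = growth at the plate median or of vehicle wells; lower values mean less growth of the strain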
Conditions: S. cerevisiae deletion strains, growth OD
[1] = locus YAR019C, strain CDC15, stronger effect = lower value
[2] = locus YBL105C, strain PKC1, stronger effect = lower value
[3] = locus YBR135W, strain CKS1, stronger effect = lower value
[4] = locus YBR136W, strain MEC1, stronger effect = lower value
[5] = locus YBR160W, strain CDC28, stronger effect = lower value
[6] = locus YDL017W, strain CDC7, stronger effect = lower value
[7] = locus YDL028C, strain MPS1, stronger effect = lower value
[8] = locus YDL101C, strain DUN1, stronger effect = lower value
[9] = locus YDL108W, strain KIN28, stronger effect = lower value
[10] = locus YDL132W, strain cdc53, stronger effect = lower value
[11] = locus YDL214C, strain PRR2, stronger effect = lower value
[12] = locus YDR052C, strain DBF4, stronger effect = lower value
[13] = locus YDR054C, strain cdc34, stronger effect = lower value
[14] = locus YDR226W, strain ADK1, stronger effect = lower value
[15] = locus YDR477W, strain SNF1, stronger effect = lower value
[16] = locus YER123W, strain YCK3, stronger effect = lower value
[17] = locus YER133W, strain GLC7, stronger effect = lower value
[18] = locus YFL009W, strain cdc4, stronger effect = lower value
[19] = locus YFL029C, strain CAK1, stronger effect = lower value
[20] = locus YFR003C, strain YPI1, stronger effect = lower value
[21] = locus YFR019W, strain FAB1, stronger effect = lower value
[22] = locus YFR028C, strain CDC14, stronger effect = lower value
[23] = locus YGR040W, strain KSS1, stronger effect = lower value
[24] = locus YGR052W, strain FMP48, stronger effect = lower value
[25] = locus YGR092W, strain DBF2, stronger effect = lower value
[26] = locus YHR030C, strain SLT2, stronger effect = lower value
[27] = locus YHR079C, strain IRE1, stronger effect = lower value
[28] = locus YHR082C, strain KSP1, stronger effect = lower value
[29] = locus YHR205W, strain SCH9, stronger effect = lower value
[30] = locus YIL147C, strain SLN1, stronger effect = lower value
[31] = locus YJL095W, strain BCK1, stronger effect = lower value
[32] = locus YJL128C, strain PBS2, stronger effect = lower value
[33] = locus YJL157C, strain FAR1, stronger effect = lower value
[34] = locus YJR016C, strain ILV3, stronger effect = lower value
[35] = locus YJR066W, strain TOR1 (second series), stronger effect = lower value
[36] = locus YJR066W, strain TOR1, stronger effect = lower value
[37] = locus YKL048C, strain ELM1, stronger effect = lower value
[38] = locus YKL067W, strain YNK1, stronger effect = lower value
[39] = locus YKL101W, strain HSL1, stronger effect = lower value
[40] = locus YKL193C, strain SDS22, stronger effect = lower value
[41] = locus YKL203C, strain TOR2, stronger effect = lower value
[42] = locus YLR113W, strain HOG1, stronger effect = lower value
[43] = locus YLR133W, strain CKI1, stronger effect = lower value
[44] = locus YLR403W, strain SFP1, stronger effect = lower value
[45] = locus YML070W, strain DAK1, stronger effect = lower value
[46] = locus YMR001C, strain CDC5, stronger effect = lower value
[47] = locus YMR205C, strain PFK2 (second series), stronger effect = lower value
[48] = locus YMR277W, strain FCP1, stronger effect = lower value
[49] = locus YNL006W, strain LST8, stronger effect = lower value
[50] = locus YNL020C, strain ARK1, stronger effect = lower value
[51] = locus YNL161W, strain CBK1, stronger effect = lower value
[52] = locus YNL183C, strain NPR1, stronger effect = lower value
[53] = locus YNL207W, strain RIO2, stronger effect = lower value
[54] = locus YNL222W, strain SSU72, stronger effect = lower value
[55] = locus YNL307C, strain MCK1 (second series), stronger effect = lower value
[56] = locus YOL078W, strain AVO1, stronger effect = lower value
[57] = locus YOL136C, strain PFK27, stronger effect = lower value
[58] = locus YOR061W, strain CKA2, stronger effect = lower value
[59] = locus YOR119C, strain RIO1, stronger effect = lower value
[60] = locus YOR231W, strain MKK1, stronger effect = lower value
[61] = locus YOR329C, strain SCD5, stronger effect = lower value
[62] = locus YPL031C, strain PHO85, stronger effect = lower value
[63] = locus YPL153C, strain RAD53, stronger effect = lower value
[64] = locus YPL204W, strain HRR25, stronger effect = lower value
[65] = locus YPL209C, strain IPL1, stronger effect = lower value
[66] = locus YPL256C, strain CLN2, stronger effect = lower value
[67] = locus YPR025C, strain CCL1, stronger effect = lower value
[68] = locus YPR106W, strain ISR1, stronger effect = lower value
[69] = locus YPR111W, strain DBF20, stronger effect = lower value
[70] = strain NNK1, stronger effect = lower value
[71] = strain TSCII, stronger effect = lower value

Measured: normalized growth

CCCc1nc(-c2ccccn2)[nH]c(=O)c1CC1CC1
inactive: [1] 0.947 | [2] 0.955 | [3] 0.955 | [4] 0.952 | [5] 0.96 | [6] 0.956 | [7] 0.937 | [9] 0.956 | [10] 0.948 | [11] 0.944 | [12] 0.962 | [13] 0.93 | [14] 0.954 | [15] 0.945 | [16] 0.903 | [17] 0.952 | [18] 0.942 | [19] 0.935 | [20] 0.958 | [21] 0.968 | [22] 0.96 | [23] 0.936 | [24] 1.01 | [25] 0.865 | [27] 0.853 | [28] 0.968 | [29] 0.98 | [30] 0.945 | [31] 0.915 | [32] 0.96 | [33] 0.928 | [34] 0.953 | locus YJR043C, strain POL32, stronger effect = lower value 0.923 | [35] 0.849 | [36] 0.887 | [37] 0.956 | [38] 0.954 | [39] 0.933 | [40] 0.952 | [41] 0.98 | locus YLR058C, strain SHM2 (second series), stronger effect = lower value 0.938 | [42] 0.88 | [43] 0.938 | [44] 0.94 | [45] 0.959 | [46] 0.949 | [47] 0.939 | [48] 0.953 | [49] 0.966 | [50] 0.937 | [51] 0.957 | [52] 0.93 | [53] 0.94 | [54] 0.959 | [55] 0.937 | locus YNL322C, strain KRE1, stronger effect = lower value 0.975 | [56] 0.951 | [57] 0.959 | [58] 0.925 | [59] 0.937 | [60] 0.881 | [61] 0.952 | [62] 0.941 | [63] 0.926 | [64] 0.927 | [65] 0.958 | [66] 0.9 | [67] 0.949 | [68] 0.979 | [69] 0.973 | [70] 0.962 | [71] 0.949
active: locus YAL013W, strain DEP1, stronger effect = lower value 0.861 | locus YBR229C, strain ROT2, stronger effect = lower value 0.727 | locus YDL134C, strain PPH21, stronger effect = lower value 0.862 | locus YEL061C, strain CIN8, stronger effect = lower value 0.611 | locus YGR078C, strain PAC10, stronger effect = lower value 0.842 | locus YGR229C, strain SMI1, stronger effect = lower value 0.886 | locus YHR087W, strain rtc3, stronger effect = lower value 0.754 | locus YJL187C, strain SWE1, stronger effect = lower value 0.829 | locus YJR075W, strain HOC1, stronger effect = lower value 0.879 | locus YKL190W, strain CNB1, stronger effect = lower value 0.698 | locus YLR039C, strain RIC1, stronger effect = lower value 0.489 | locus YLR085C, strain ARP6, stronger effect = lower value 0.218 | locus YLR262C, strain YPT6, stronger effect = lower value 0.757 | locus YML094W, strain GIM5, stronger effect = lower value 0.534 | locus YMR219W, strain ESC1, stronger effect = lower value 0.916 | locus YMR263W, strain SAP30, stronger effect = lower value 0.889 | locus YMR307W, strain GAS1, stronger effect = lower value 0.386 | locus YNL128W, strain TEP1, stronger effect = lower value 0.869 | locus YNL153C, strain GIM3, stronger effect = lower value 0.84 | locus YNL298W, strain CLA4 (second series), stronger effect = lower value 0.601 | locus YNR030W, strain Alg12, stronger effect = lower value 0.498 | locus YPL055C, strain LGE1, stronger effect = lower value 0.738 | locus YPL241C, strain CIN2, stronger effect = lower value 0.648 | locus YPR135W, strain CTF4, stronger effect = lower value 0.413
0.948 (inactive) and 0.899 (active): [8]
0.292 (active) and 0.919 (inactive): [26]

C=CCc1c(CCC)nc(-c2ccccn2)[nH]c1=O
inactive: [1] 0.931 | [2] 0.945 | [3] 0.95 | [4] 0.933 | [5] 0.947 | [6] 0.931 | [7] 0.931 | [8] 0.945 | [9] 0.937 | [10] 0.936 | [11] 0.893 | [12] 0.955 | [13] 0.916 | [14] 0.94 | [15] 0.891 | [16] 0.772 | [17] 0.912 | [18] 0.928 | [19] 0.92 | [20] 0.952 | [21] 0.939 | [22] 0.945 | [23] 0.893 | [24] 0.904 | [25] 0.752 | [26] 0.875 | [27] 0.701 | [28] 0.883 | [29] 0.983 | [30] 0.931 | [31] 0.784 | [32] 0.96 | [33] 0.867 | [34] 0.94 | [35] 0.767 | [36] 0.748 | [37] 0.966 | [38] 0.902 | [39] 0.896 | [40] 0.936 | [41] 0.926 | [43] 0.886 | [44] 0.892 | [45] 0.884 | [46] 0.937 | [47] 0.901 | [48] 0.944 | [49] 0.943 | [50] 0.877 | [51] 0.945 | [52] 0.825 | [53] 0.924 | [54] 0.945 | [55] 0.84 | [56] 0.933 | [57] 0.883 | [58] 0.877 | [59] 0.905 | [60] 0.73 | [61] 0.941 | [62] 0.891 | [63] 0.864 | [64] 0.856 | [65] 0.94 | [67] 0.945 | [68] 0.944 | [69] 0.954 | [70] 0.945 | [71] 0.929
active: [42] 0.733 | [66] 0.823

Cc1nc(-c2ccccn2)[nH]c(=O)c1Cc1c(Cl)cccc1Cl
active: [42] 0.837
inactive: [1] 0.967 | [2] 0.962 | [3] 0.956 | [4] 0.954 | [5] 0.963 | [6] 0.961 | [7] 0.95 | [8] 0.965 | [9] 0.954 | [10] 0.941 | [11] 0.861 | [12] 0.96 | [13] 0.928 | [14] 0.959 | [15] 0.871 | [16] 0.726 | [17] 0.872 | [18] 0.965 | [19] 0.957 | [20] 0.959 | [21] 0.906 | [22] 0.972 | [23] 0.859 | [24] 0.871 | [25] 0.762 | [26] 0.985 | [27] 0.842 | [28] 0.893 | [29] 0.939 | [30] 0.946 | [31] 0.892 | [32] 0.928 | [33] 0.823 | [34] 0.952 | [35] 0.769 | [36] 0.864 | [37] 0.941 | [38] 0.881 | [39] 0.853 | [40] 0.951 | [41] 0.899 | [43] 0.889 | [44] 0.858 | [45] 0.84 | [46] 0.956 | [47] 0.876 | [48] 0.952 | [49] 0.952 | [50] 0.845 | [51] 0.958 | [52] 0.9 | [53] 0.951 | [54] 0.956 | [55] 0.843 | [56] 0.964 | [57] 0.866 | [58] 0.827 | [59] 0.887 | [60] 0.86 | [61] 0.958 | [62] 0.869 | [63] 0.805 | [64] 0.84 | [65] 0.956 | [66] 0.94 | [67] 0.964 | [68] 0.985 | [69] 0.973 | [70] 0.96 | [71] 0.949
